The nature of experiment [1]: compound effects on lung adenocarcinoma cell viability – A549, calcein-AM fluorescence, 48 h, basal, profiling panel (AID 1162). The note with it: higher = more signal.
Experiment [2] can be described thus: compound effects on differentiated 3T3-L1 adipocyte viability – cell-based, 3T3-L1 adipocytes, calcein-AM fluorescence, 48 h, basal, profiling panel (AID 1163). The note with it: 3T3-L1 adipocytes viability, higher = more signal.
Experiment [3] can be described thus: compound effects on hepatocellular carcinoma cell viability – HepG2, calcein-AM fluorescence, 48 h, basal, profiling panel (AID 1164). The note with it: higher = more signal.
Experiment [4] is described as follows: compound effects on multiple myeloma cell viability – MM1S, calcein-AM fluorescence, 48 h, basal, profiling panel (AID 1165).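 Also: viability of MM1S multiple myeloma cells under basal unstimulated conditions.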 To be noted: higher = more signal.
Experiment [5] in a line: calcein-AM signal in unstimulated myeloma cells – cell-based, calcein-AM fluorescence, 48 h, PK04 Diversity Set, profiling panel (AID 1166).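 Also: cells grown under basal conditions without added stimulus.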 The note with it: RPMI8226 myeloma viability, higher = more signal.
Experiment [6] is described as follows: JC-1 mitochondrial signal, unstimulated HepG2 cells – cell-based, JC-1 fluorescence, 24 h, 100 nL compound, profiling panel (AID 1167). The note with it: HepG2 mitochondrial potential, higher = more signal.
Experiment [7] can be described thus: JC-1 mitochondrial signal, unstimulated adipocytes – cell-based, JC-1 fluorescence, 3T3-L1 adipocytes, 24 h, 100 nL compound, profiling panel (AID 1168). The note with it: JC-1 mitochondrial fluorescence, higher = more signal, called active from +8 up or from −8 down.
The nature of experiment [8]: JC-1 mitochondrial signal, unstimulated myeloma cells – cell-based, JC-1 fluorescence, RPMI8226, 24 h, 100 nL compound, profiling panel (AID 1169). To be noted: JC-1 mitochondrial potential fluorescence, higher = more signal.
A short description of experiment [9]: JC-1 mitochondrial signal, unstimulated MM1S myeloma – cell-based, JC-1 fluorescence, 24 h, 100 nL compound, profiling panel (AID 1170). The note with it: MM1S mitochondrial potential, higher = more signal.
Experiment [10] in a line: resazurin metabolic signal in A549 cells – cell-based, resazurin fluorescence, 24 h, PK04 Diversity Set, profiling panel (AID 1171). To be noted: A549 viability, higher = more signal, called active from +8 up or from −8 down.

Drawing on PubChem BioAssay, this text covers z-score for 16 compounds.

Calls of active or inactive are those of the source.
Also: test concentration not given here.

For `COC(=O)CC=C[C@@H](C)[C@@H](C=NOC[C@@H](C)[C@H](OCc1ccccc1)C(C)C)OC`, the z-score in experiment [1] is -0.37; in experiment [2], -0.0404; in experiment [3], -0.0472; in experiment [4] it was -0.18; in experiment [5], -0.991; in experiment [6], 0.0695. Also, the z-score is -1.61 (inactive) in experiment [7], -0.151 in experiment [8], -0.93 in experiment [9] and -0.891 (inactive) in [10].
As for `CC(C)=NOC(C)CN1CCCCc2nc(C)c(C)cc21` (stereo not given), the z-score was 0.0529 in experiment [1]; -0.047 in experiment [2]; -0.018 in [3]; -0.3 in experiment [4]; -0.637 in experiment [5]; -0.792 in experiment [6]. The z-score in experiment [7] is -0.78 (inactive); in experiment [8], -0.633; in [9], 0.354; in experiment [10], -0.585 (inactive).
Turning to `CCOC(=O)NN=C1C[C@@H](O)[C@@H](O)[C@@H]2[C@@H]3C(=O)N(C[C@@H]4CCCO4)C(=O)[C@@H]3CC[C@H]12`, the z-score was -0.0295 in experiment [1]; 0.127 in experiment [2]; -1.17 in experiment [3]; -0.0085 in experiment [4]; 0.121 in experiment [5]; -0.686 in [6]. Also, the z-score in experiment [7] is -0.408 (inactive); in [8], -0.38; in experiment [9] it was -0.229; in [10] it was 0.159 (inactive).
On to `CC[C@@H](c1ccccc1)n1c(=O)n2n(c1=O)[C@H]1[C@H](O)[C@@H]3O[C@@H]3C(=NOCc3ccccc3)[C@H]1CC2`, for which the z-score in [1] is -2.83; in experiment [2], 0.229; in [3], -3.76; in experiment [4], -3.1; in experiment [5] it was -3.84; in experiment [6], 0.517. Moreover, the z-score in experiment [7] is -0.327 (inactive); in experiment [8], -1.05; in [9] it was -1.68; in experiment [10], -2.54 (inactive).
Take `O=C1[C@H]2CCn3c(=O)n(Cc4cc5c(cc4Cl)OCO5)c(=O)n3[C@H]2[C@H](O)[C@@H]2O[C@H]12`: the z-score in experiment [1] is 0.173; in experiment [2], -0.124; in experiment [3], -0.0111; in [4], -1.72; in [5] it was -0.518; in [6], 0.039. Also, the z-score in [7] is -0.275 (inactive); in [8], 0.177; in [9], -0.744; in [10] it was -0.963 (inactive).
Turning to `CO[C@H]1COC(=O)[C@H](C)COC(=O)[C@H](C)NC(=O)CC=C[C@H]1C`, the z-score is -0.0718 in [1]; 0.996 in [2]; -0.248 in experiment [3]; 0.0627 in experiment [4]; 0.286 in experiment [5]; 0.708 in experiment [6]. The z-score was 0.475 (inactive) in experiment [7], -0.218 in experiment [8], 1.3 in experiment [9] and 0.724 (inactive) in experiment [10].
As to `Cc1cc2c(nc1C)CCCCN2CC(O)CN1CCCc2nc(-c3ccc(Br)cc3)ccc21` (stereo not given), the z-score in experiment [1] was 1.54; in [2] it was -0.829; in experiment [3], 1.62; in [4], 0.322; in [5], -0.697; in [6] it was -0.814. Besides, the z-score in [7] is -0.16 (inactive); in experiment [8] it was 0.357; in experiment [9], -0.536; in experiment [10], -0.379 (inactive).
Take `COc1ccc(COC(=O)NN=C2C[C@@H](O)[C@@H](O)[C@@H]3[C@@H]4C(=O)N(C[C@@H]5CCCO5)C(=O)[C@@H]4CC[C@H]23)cc1`: the z-score in experiment [1] is 0.0369; in [2], -0.0792; in experiment [3] it was -0.592; in experiment [4], 0.634; in experiment [5] it was -0.107; in experiment [6] it was -0.402. Besides, the z-score in [7] was -1.22 (inactive); in experiment [8], -0.148; in experiment [9], -1.02; in [10], -0.0101 (inactive).
On to `CC(C)=NOC[C@@H](O)[C@H]1O[C@@H]2OC(C)(C)O[C@@H]2[C@H]1O`, for which the z-score in [1] was 0.112; in experiment [2], -1.53; in experiment [3], 0.139; in [4], -0.112; in [5], -0.0588; in [6], -0.00334. Besides, the z-score in [7] was -1.09 (inactive); in experiment [8], -1.01; in [9] it was 0.661; in experiment [10], -0.871 (inactive).
On to `COC(=O)C1=C(C)N(Cc2ccccc2)C2=C3C(=O)OCC[C@@H]3[C@@](O)(C(=O)OC)C(=O)N2[C@@H]1c1ccccc1`, for which the z-score in experiment [1] was 1.62; in [2], -0.792; in experiment [3], 0.24; in experiment [4] it was 0.489; in experiment [5], -0.755; in experiment [6], 1.85. For the same compound, the z-score is -1.11 (inactive) in experiment [7], -0.391 in [8], -0.91 in experiment [9] and 0.56 (inactive) in experiment [10].
On to `O=C1[C@H]2[C@H]3[C@H](O)[C@H](O)CC(=NOC[C@@H](O)COCc4ccco4)[C@@H]3CC[C@H]2C(=O)N1C1CCCCC1`, for which the z-score in experiment [1] is 0.0095; in experiment [2] it was 0.272; in experiment [3], 0.444; in experiment [4] it was 0.0224; in experiment [5], -0.002; in [6], -0.82. Further, the z-score is -0.181 (inactive) in experiment [7], -0.422 in [8], -0.891 in experiment [9] and 0.014 (inactive) in experiment [10].
With `CCOC(=O)[C@H](CC(C)C)NC(=O)CCC1CC(OC(=O)NCc2ccc3c(c2)OCO3)CC2(CCCC(COC(=O)NCCc3ccc(Cl)cc3)O2)O1` (stereo not given in full), the z-score in [1] is 0.0432; in [2], -0.179; in experiment [3], 0.0309; in [4], -0.986; in experiment [5] it was 0.415; in experiment [6], -0.253. Moreover, the z-score in [7] is 0.526 (inactive); in [8], -0.966; in [9], -0.238; in experiment [10], 0.39 (inactive).
For `O=C1[C@H]2CCn3c(=O)n(-c4ccccc4)c(=O)n3[C@H]2[C@H](O)[C@@H]2O[C@H]12`, the z-score in [1] was 0.0313; in experiment [2] it was -0.226; in [3] it was -0.352; in [4], -1.32; in experiment [5], -0.19; in [6] it was -0.237. In addition, the z-score in experiment [7] is -0.169 (inactive); in [8] it was -0.104; in experiment [9], -0.351; in [10], -0.331 (inactive).
For the compound `O=C1C=C[C@@H](O)[C@@H]2[C@@H]3C(=O)N(Cc4ccc5c(c4)OCO5)C(=O)[C@@H]3CC[C@@H]12`, the z-score is -0.0516 in experiment [1]; 0.493 in experiment [2]; 0.0311 in [3]; -0.186 in [4]; 0.0706 in experiment [5]; -0.214 in [6]. The z-score is -0.0146 (inactive) in experiment [7], 0.0398 in experiment [8], 0.652 in experiment [9] and -0.701 (inactive) in experiment [10].
With `CCOC(=O)CCN1C(=O)[C@H]2[C@H]3[C@H](O)[C@H](O)CC(=NOCC=C(C)CCC=C(C)C)[C@H]3CC[C@H]2C1=O`, the z-score is 0.844 in experiment [1]; -1.23 in [2]; 0.536 in experiment [3]; 0.345 in experiment [4]; 0.15 in [5]; 0.572 in [6]. Further, the z-score in [7] is 0.408 (inactive); in experiment [8], 0.523; in experiment [9] it was -1.44; in experiment [10] it was -1.1 (inactive).
Consider `COC(OC)[C@@H](C)[C@H](OC)[C@@H](C)[C@H](OC)c1ccccc1`, for which the z-score was 2.22 in experiment [1]; 0.159 in [2]; 0.568 in experiment [3]; -0.569 in [4]; 0.692 in experiment [5]; 0.348 in experiment [6]. Further, the z-score in experiment [7] was -0.14 (inactive); in experiment [8] it was 0.404; in experiment [9] it was 1; in experiment [10] it was -0.996 (inactive).
